# Measurements from the OligoGym collection.
# Target: EPDR1
# Assay: pooled miR-30 sensor sort-seq; sequence = guide strand
# Details: shRNA
# Further: reference of the scale not given here.
row,Sequence,sensor-assay potency score (higher = more potent)
1,TAGGATTCTCTAAACTGCCTTG,-0.223
2,TATTCAAATAATCTCTTGCAGG,-0.781
3,TAGAGGAATAATTACTTCCTAT,-0.811
4,TCAATCTGAAACATCACTCCAT,1.13
5,TAGTCTCATATCCATCTCCAGC,-1.45
6,TAGCATTCACATCTTGACTAGT,0.0481
7,TATCACACTGTAGTTTATGGTA,-0.596
8,TCTAGCTGACTTTCTGTCCGAC,-0.0561
9,TTAGGAGACAATAGTCTCCTGA,-0.95

# Target: EPGN
# Assay: as above
# Details: shRNA
row,Sequence,sensor-assay potency score (higher = more potent)
1,TAATAGTAATCCAACACCAATC,-1.34
2,TTTCTCTAGCTCATGGTGGAAT,-1.09
3,TATGTTGTCAGCTTGCTGGGCT,0.572
4,ATAACCAGTAAAACACCTGCAG,-0.113
5,TTCTATGTTGTCAGCTTGCTGG,-0.845
6,TTGGAGGTGTTACAGTCACGGC,-1.5
7,TAACCAGTAAAACACCTGCAGA,-1.05
8,TTTCATAAGAATCCACAGCATA,-0.859
9,TGCAGTAACTGTTATGATCTTC,-0.113
10,AACCACTTAATAGTAATCCAAC,-1.22
11,TTGAATAAAAGATAGACTGATA,-0.413
12,TAAGAATCCACAGCATATGAAG,-1.16

# Target: EPHA6
# Assay: as above
# Details: shRNA
row,Sequence,sensor-assay potency score (higher = more potent)
1,TTTCTTACAGATTACACTGTAT,-0.425
2,TTACAGATTACACTGTATGTGA,0.175
3,TACAGTTGTTGTATCAAGCAAC,0.0165
4,TTCAGCTCGGAAATAACCCTTT,-0.23
5,TTGGCTTGAATTTAATTCCGTG,0.00331
6,TTTTCTGAGCTGCATCACGGGA,-0.977
7,TATCAAGCAACACAACTTGGTT,-0.642
8,TTTCTGACTGTAGCCACTGTAT,-1.06
9,TGTATCAAGCAACACAACTTGG,-0.401
10,ATTTCTTGTAGAAAACACGGAC,-0.586
11,TTCCATTACATTACATACCTGG,0.0947

# Target: EPHA8
# Assay: as above
# Details: shRNA
row,Sequence,sensor-assay potency score (higher = more potent)
1,TCGATTTTGAGGAACTGGCTTT,-0.582
2,TGCATGATGGTGAACTGCCCGT,-1.1
3,TTGCTGTCAACCAGGACGTTGC,-1.32
4,TCCAGAGTCACTGATGTCCCAT,-0.773
5,TAGCTGAGGTCACAGTGGCAGG,-1.64
6,TACATCTTGGGTGTGTCCCGCT,-0.241
7,ATCGAGGACACTGACAATCTGG,-0.163
8,TCATACTCCAGGATGATGCCGT,0.44
